Calls of active or inactive are those of the source. Calls follow the shape of the dose curve; as a rule, active = well fitted curve in the direction sought with a large enough effect; inconclusive = small, poorly fitted or top-dose-only effect, or another doubt; inactive = no such curve, though single readings can be large; an effect the other way counts as inactive or inconclusive.
Experiment: Cellular Toxicity (caspase-3) SHSY5Y (AID 657);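 also: cells exposed to compound for 16 hours at 37 °C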
Settings: SH-SY5Y caspase-3 activation, DMSO zero, 10 µM staurosporine = 100%; series mostly up to 91.7 µM
Outline: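 Luminescent caspase-3/7 readout (aminoluciferin release) in SH-SY5Y cells after 16 h compound exposure in complete medium. Activity scaled between DMSO basal and 10 uM staurosporine as 100%; concentration-response fitted to Hill equation for AC50.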

| Structure (SMILES) | outcome |
| --- | --- |
| Cc1ccccc1C#N | inactive |
| CCC=O | inactive |
| Oc1c(Cl)ccc(Cl)c1Cl | inactive |
| Cc1ccccc1C=O | inactive |
| CN(C)c1cccc(O)c1 | inactive |
| Cc1ccc(S(=O)(=O)NC2CCCCC2)cc1 | inactive |
| CCOC(=O)OCC | inactive |
| CC(C)(O)CCC(C)(C)O | inactive |
| O=Cc1ccccc1Cl | inactive |
| CCCCCCCCC/C=C/CC1CC(=O)OC1=O (stereo not given) | inactive |
| Cc1ccc2cccnc2c1 | inactive |
| O=Cc1ccc(CO)o1 | inactive |
| CCCC(Cl)CCCC(Cl)CCC(Cl)CCC(Cl)CCC(Cl)CCCC(Cl)CCC (stereo not given) | inactive |
| Cc1ccc(C)o1 | inactive |
| CCCCN(CCO)CCCC | inactive |
| C=C(C)C(=O)OCCCCCC | inactive |
| CCOc1cccc(N)c1 | inactive |
| COC(=O)CCCC(=O)OC | inactive |
| O=C1CCCCC1 | inactive |
| NC(=O)NC(N)=O | inactive |

| Structure (SMILES) | outcome |
| --- | --- |
| CCOCCOCC | inactive |
| CC(C)N=C=NC(C)C | inactive |
| CC(C)=CCl | inactive |
| CCC(C)(C)C(=O)O | inactive |
| Cc1ccc(C)c(N)c1 | inactive |
| CN(C)CCCCl | inactive |
| CCCCOCCOCCOCCCC | inactive |
| CC/C=C/C#N | inactive |
| Cc1cccc2cccnc12 | inactive |
| Cc1ccccc1C(=O)O | inactive |
| C/C(C=O)=C/c1ccccc1 | inactive |
| O=[N+]([O-])c1c(Cl)cc(Cl)cc1Cl | inactive |
| CC(=O)OC(C)=O | inactive |
| CNC(=O)c1ccccc1 | inactive |
| O=Cc1c(Cl)cccc1Cl | inactive |
| c1ccc(Oc2ccccc2)cc1 | inactive |
| Clc1cc(Cl)cc(Cl)c1 | inactive |
| Cc1ccc(C(C)(C)C)cc1 | inactive |
| C=C(C)C(=O)OCC(C)O (stereo not given) | inactive |
| O=C(O)c1cc(Cl)cc(Cl)c1 | inactive |

Experiment: Cellular Toxicity (caspase-3) BJ (AID 658);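 also: cells exposed to compound for 16 hours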
Settings: BJ fibroblasts, luminescence, normalized: DMSO 0%, staurosporine 100%; series mostly up to 91.7 µM
Outline: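 Luminescent aminoluciferin-substrate cleavage reports caspase 3/7 activity in normal human BJ fibroblasts after 16 hr compound exposure at 37 °C. Normalized to DMSO (basal) and 10 uM staurosporine (100%); AC50 from Hill fit of concentration-response.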

| Structure (SMILES) | outcome |
| --- | --- |
| Cc1ccccc1C#N | inactive |
| CCC=O | inactive |
| Oc1c(Cl)ccc(Cl)c1Cl | inactive |
| Cc1ccccc1C=O | inactive |
| CN(C)c1cccc(O)c1 | inactive |
| Cc1ccc(S(=O)(=O)NC2CCCCC2)cc1 | inactive |
| CCOC(=O)OCC | inactive |
| CC(C)(O)CCC(C)(C)O | inactive |
| O=Cc1ccccc1Cl | inactive |
| CCCCCCCCC/C=C/CC1CC(=O)OC1=O (stereo not given) | inactive |
| Cc1ccc2cccnc2c1 | inactive |
| O=Cc1ccc(CO)o1 | inactive |
| CCCC(Cl)CCCC(Cl)CCC(Cl)CCC(Cl)CCC(Cl)CCCC(Cl)CCC (stereo not given) | inactive |
| Cc1ccc(C)o1 | inactive |
| CCCCN(CCO)CCCC | inactive |
| C=C(C)C(=O)OCCCCCC | inactive |
| CCOc1cccc(N)c1 | inactive |
| COC(=O)CCCC(=O)OC | inactive |
| O=C1CCCCC1 | inactive |
| NC(=O)NC(N)=O | inactive |

| Structure (SMILES) | outcome |
| --- | --- |
| CCOCCOCC | inactive |
| CC(C)N=C=NC(C)C | inactive |
| CC(C)=CCl | inactive |
| CCC(C)(C)C(=O)O | inactive |
| Cc1ccc(C)c(N)c1 | inactive |
| CN(C)CCCCl | inactive |
| CCCCOCCOCCOCCCC | inactive |
| CC/C=C/C#N | inactive |
| Cc1cccc2cccnc12 | inactive |
| Cc1ccccc1C(=O)O | inactive |
| C/C(C=O)=C/c1ccccc1 | inactive |
| O=[N+]([O-])c1c(Cl)cc(Cl)cc1Cl | inactive |
| CC(=O)OC(C)=O | inactive |
| CNC(=O)c1ccccc1 | inactive |
| O=Cc1c(Cl)cccc1Cl | inactive |
| c1ccc(Oc2ccccc2)cc1 | inactive |
| Clc1cc(Cl)cc(Cl)c1 | inactive |
| Cc1ccc(C(C)(C)C)cc1 | inactive |
| C=C(C)C(=O)OCC(C)O (stereo not given) | inactive |
| O=C(O)c1cc(Cl)cc(Cl)c1 | inactive |
